Hits are enriched below; roughly 12% of the tested compounds scored in any of these assays.
CHX counter: Cycloheximide Counterscreen for Small Molecule Inhibitors of Shiga Toxin; 300,000 compounds, 12% hits; max response, %; cell reporter, cycloheximide protein synthesis inhibition counterscreen; in the data active means max response mostly above about 13%, no sharp cut-off; inactive means mostly below about 14%; further: read at 38.3 µM for the half of the compounds with a filed dose
Shiga inhibitor: A qHTS for Small Molecule Inhibitors of Shiga Toxin; Vero cells, Shiga toxin protein synthesis inhibition reporter; inhibition, % at 38.7 µM; 290,000 compounds, 9.2% hits; in the data active means inhibition mostly above about 28%, no sharp cut-off; inactive means mostly below about 43%
SARS PLpro yeast: qHTS of Yeast-based Assay for SARS-CoV PLP | S. cerevisiae expressing SARS-CoV PLpro, growth rescue | Potency, µM (top dose mostly 32.9 µM), usual class: activators | 330,000 compounds, 0.19% hits; further: nearly all actives have a fitted effect of over 55% in size
NS1 function inh: qHTS Assay for Inhibitors of Influenza NS1 Protein Function; AID 2326, 2010; Potency, µM (doses to about 46.1 µM); 270,000 compounds, 0.4% hits; further: actives are rising curves; nearly all actives have a fitted effect of over 50% in size
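Read-out: OD600 growth recovery of NS1-expressing budding yeast. Cells grown overnight at 30C in -URA glucose medium, washed, resuspended and diluted 1:100 in 2% galactose assay medium, pH 6.0. Same strain lacking NS1 served as positive control.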
Each line names hits and unclear results; the compound was inactive in the other large screens. Unless noted, the call rests on the fitted dose curve.

CCCNC(=S)Nc1ccc(Br)cc1	SARS PLpro yeast inconclusive
CC(C)(C)OC(=O)C[C@@H]1C/C=C\C[C@H](CC(=O)NCCO)C(=O)N[C@H](Cc2ccccc2)COC1=O	none (no result: CHX counter, Shiga inhibitor, NS1 function inh)
Cc1cc(/C=C2\Cc3ccccc3C2=O)c(C)n1-c1ccccc1	CHX counter 80, Shiga inhibitor 159
COc1cccc(C2=NOC(C(=O)Nc3ccc(C(C)=O)cc3)C2)c1 (configuration not stated)	CHX counter 48, Shiga inhibitor 53
O=C(CSc1ccccn1)Nc1ccc(NC(=O)CSc2ccccn2)cc1	none
COc1cc(/C=C2/C(=N)N3C(=NC2=O)SN=C3S(C)(=O)=O)ccc1OS(=O)(=O)c1ccccc1	Shiga inhibitor 45
CC(=O)Nc1cc(-c2ccc(Cl)cc2)[nH]n1	CHX counter 44
CCOC(=O)Cc1csc(SC(C)C(=O)Nc2ccc(NC(C)=O)cc2)n1 (configuration not stated)	none
CCOc1cc(/C=C2\SC(=N)N(c3nonc3N)C2=O)ccc1OCC(N)=O	none
Cc1ccc(C(C)C)cc1OCC(=O)Nc1ccc(N2CCCCC2)cc1	none (no result: CHX counter, Shiga inhibitor, NS1 function inh)
CCOc1ccc(NC(=O)C2C3CC/C=C\CCC32)cc1 (configuration not stated)	CHX counter 16.8
COc1c(C)oc2cc(O)ccc2c1=O	none
COc1ccc2c(c1)CCc1c(C(=O)NC3CCCCC3)noc1-2	CHX counter 45, Shiga inhibitor 59
CC(=O)OC1C=C[C@@H](OC(C)=O)C1 (some centres not stated)	none (no result: SARS PLpro yeast, NS1 function inh)
COc1ccc(C(=O)NC(=S)NCCc2ccccc2)cc1	none
CN(C)C(=O)c1ccc(NC(=O)c2ccccc2Sc2ccccc2C#N)cc1	none
CCOc1ccc2nc(SCC)[nH]c2c1	CHX counter 54, Shiga inhibitor 125
CC1=C(C(N)=O)C(c2cccs2)NC(=O)N1 (configuration not stated)	none
c1ccc(-c2cnc(SCCN3CCOCC3)n2CC2CCCO2)cc1 (configuration not stated)	none
CC(N)(Cc1ccc(O)c(O)c1)C(=O)O (configuration not stated)	none (no result: CHX counter, Shiga inhibitor, SARS PLpro yeast)
Cc1csc2ncc(C(=O)Nc3ccon3)c(=O)n12	none
Cc1cccc(N2CCN(C(=O)c3nn(C)c4c3CS(=O)(=O)c3ccccc3-4)CC2)c1C	none
CC1CC(C)(C)Nc2ccc(N=O)cc21 (configuration not stated)	CHX counter 51, Shiga inhibitor 79 (no result: NS1 function inh)
COc1ccc(C2CC(c3ccccc3)=NN2C(=O)c2cccs2)cc1 (configuration not stated)	CHX counter 73.4, Shiga inhibitor 75.3
CCOC(=O)NC(=O)COC(=O)CCCc1nc2ccccc2s1	none (no result: NS1 function inh)
COc1ccc(CNc2nc(-c3ccccc3)nn2C(=O)c2cccs2)cc1	none
C/C(=N/NC(=O)Cc1cccc2ccccc12)c1cccs1	none
COc1ccc(N=Nc2c(N)n[nH]c2N)cc1	CHX counter 27, Shiga inhibitor 45
COc1ccc(Cc2nc3ccc(C(=O)NCCn4cccn4)cc3o2)cc1	none
Cc1c(NC(=O)c2cc(-n3cnnc3)ccc2Cl)cccc1-c1nc2ccccc2s1	CHX counter 23, Shiga inhibitor 37
COc1ccc(C(=O)NCC(=O)OCC(=O)Nc2ncc(Cl)cc2Cl)cc1[N+](=O)[O-]	none (no result: CHX counter, Shiga inhibitor, NS1 function inh)
O=C(Nc1nnc(-c2ccco2)o1)c1cccc(N2C(=O)CCC2=O)c1	Shiga inhibitor 99 (no result: NS1 function inh)
Cc1cc(C=C2C(=O)c3ccccc3C2=O)c(C)n1-c1ccc(C(=O)O)cc1	none
CCC1CCCCN1CCCNC(=O)c1ccc2nc(N3CCCCC3)sc2c1 (configuration not stated)	none
O=C(O)CCC(=O)NNC(=O)c1cccc(Cl)c1	none
COC(=O)C1CCN(C(=O)COC(=O)c2ccc(OC)c(S(=O)(=O)N3CCCc4ccccc43)c2)CC1	CHX counter 32, Shiga inhibitor 55
Cc1ccc(SCC(=O)N2CCc3ccccc32)cc1	CHX counter 45.9, Shiga inhibitor 52.6
O=C1NC(=O)/C(=C/c2ccc(-c3cc(C(=O)O)ccc3Cl)o2)S1	none
Cc1ccccc1-n1c(SCC(=O)NC(N)=O)nc2sc(-c3ccccc3)cc2c1=O	CHX counter 18.1
COc1cccc(CCNC(=O)c2ccc(C#N)cc2)c1	CHX counter 21, Shiga inhibitor 38
O=C(NCCc1ccccc1)c1ccc(Cl)nc1	CHX counter 33.1, Shiga inhibitor 60.2
O=C1CCCN1CC(=O)N1CCCC(N2CCN(c3cccc(Cl)c3)CC2)C1 (configuration not stated)	CHX counter 29.9, Shiga inhibitor 43.7
COc1cc(CNCCCCO)ccc1OCc1ccccc1F	CHX counter 18, Shiga inhibitor 57
CC(Cc1c[nH]c2ccccc12)C(=O)NCc1ccco1 (configuration not stated)	none
CCN(C[C@H]1N[C@@](CC)(C(=O)OC)[C@H]2C(=O)N(Cc3ccccc3)C(=O)[C@@H]12)C(=O)NC(C)C	none (no result: CHX counter, Shiga inhibitor, NS1 function inh)
